Reference: PubChem BioAssay AID1159580 (chemical genetic matrix, 2015)
Values joined by “and” are separate entries in the source; they are usually repeats but may differ in a detail not shown here. Equal values may be shown once. Hit rate of the full screen: of about 5,500 compounds, about 2,000 (36%) were called active. Inconclusive results (about 18%) are left out. No stated cut-off is given here; in the data, active means normalized growth mostly below about 0.91 (no sharp cut-off); inconclusive means no clear call, values can overlap the other calls; inactive means mostly above about 0.92. The list shows a part of the results.

Experiment: chemical genetic growth profiling, strain panel (AID 1159580);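 further: tested at 20 µM; growth read once vehicle control cultures reached saturation at 30 °C; 1 = growth at the plate median or of vehicle wells; lower values mean less growth of the strain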
Conditions: growth OD

Measured: normalized growth

Cc1ccc(/C(=C\CN2CCCC2)c2ccccn2)cc1
inactive: S. cerevisiae deletion strains, locus YJR075W, strain HOC1, active compounds read low 1.01 and 0.98 | S. cerevisiae deletion strains, locus YKL009W, strain mrt4, active compounds read low 0.996 | S. cerevisiae deletion strains, locus YKL068W, active compounds read low 0.999 | S. cerevisiae deletion strains, locus YKL085W, strain MDH1 (second series), active compounds read low 1.01 | S. cerevisiae deletion strains, locus YKL085W, strain MDH1, active compounds read low 1.01 | S. cerevisiae deletion strains, locus YKL160W, strain elf1, active compounds read low 1.03 | S. cerevisiae deletion strains, locus YKL190W, strain CNB1, active compounds read low 1.02 | S. cerevisiae deletion strains, locus YKR001C, strain vps1, active compounds read low 0.986 | S. cerevisiae deletion strains, locus YKR026C, strain gcn3, active compounds read low 1 | S. cerevisiae deletion strains, locus YKR091W, strain srl3, active compounds read low 0.991 | S. cerevisiae deletion strains, locus YLL001W, strain dnm1, active compounds read low 1.04 | S. cerevisiae deletion strains, locus YLL026W, active compounds read low 1.04 | S. cerevisiae deletion strains, locus YLL041C, strain sdh2, active compounds read low 1.01 | S. cerevisiae deletion strains, locus YLR027C, strain aat2, active compounds read low 1.04 | S. cerevisiae deletion strains, locus YLR039C, strain RIC1, active compounds read low 1.03 | S. cerevisiae deletion strains, locus YLR058C, strain SHM2, active compounds read low 1.01 | S. cerevisiae deletion strains, locus YLR102C, strain apc9, active compounds read low 0.998 | S. cerevisiae deletion strains, locus YLR113W, strain HOG1, active compounds read low 1.02 | S. cerevisiae deletion strains, locus YLR221C, strain rsa3, active compounds read low 0.977 | S. cerevisiae deletion strains, locus YLR258W, strain gsy2, active compounds read low 0.986 | S. cerevisiae deletion strains, locus YLR262C, strain YPT6 (second series), active compounds read low 1.02 | S. cerevisiae deletion strains, locus YLR262C, strain YPT6, active compounds read low 1.01 | S. cerevisiae deletion strains, locus YLR268W, strain sec22, active compounds read low 0.999 | S. cerevisiae deletion strains, locus YLR320W, strain mms22, active compounds read low 0.973 | S. cerevisiae deletion strains, locus YLR330W, strain CHS5, active compounds read low 1.01 | S. cerevisiae deletion strains, locus YLR342W, strain FKS1 (second series), active compounds read low 0.997 | S. cerevisiae deletion strains, locus YLR342W, strain FKS1, active compounds read low 1.02 | S. cerevisiae deletion strains, locus YLR357W, strain rsc2, active compounds read low 0.992 | S. cerevisiae deletion strains, locus YLR370C, strain arc18, active compounds read low 1.01 | S. cerevisiae deletion strains, locus YLR371W, strain rom2, active compounds read low 1.01 | S. cerevisiae deletion strains, locus YLR384C, strain iki3, active compounds read low 1 | S. cerevisiae deletion strains, locus YLR418C, strain cdc73, active compounds read low 0.991 | S. cerevisiae deletion strains, locus YML016C, strain PPZ1, active compounds read low 1 | S. cerevisiae deletion strains, locus YML032C, strain rad52, active compounds read low 1 | S. cerevisiae deletion strains, locus YML120C, strain ndi1, active compounds read low 1.05 | S. cerevisiae deletion strains, locus YML124C, strain tub3, active compounds read low 0.995 | S. cerevisiae deletion strains, locus YMR058W, strain fet3, active compounds read low 1.02 | S. cerevisiae deletion strains, locus YMR078C, strain ctf18, active compounds read low 0.997 | S. cerevisiae deletion strains, locus YMR125W, strain sto1, active compounds read low 1.02 | S. cerevisiae deletion strains, locus YMR129W, active compounds read low 1.01 | S. cerevisiae deletion strains, locus YMR205C, strain PFK2, active compounds read low 1.02 | S. cerevisiae deletion strains, locus YMR223W, strain ubp8, active compounds read low 0.998 | S. cerevisiae deletion strains, locus YMR231W, strain pep5, active compounds read low 0.999 | S. cerevisiae deletion strains, locus YMR263W, strain SAP30, active compounds read low 1.01 and 0.981 | S. cerevisiae deletion strains, locus YMR307W, strain GAS1, active compounds read low 0.983 and 0.987 | S. cerevisiae deletion strains, locus YNL067W, strain RPL9B, active compounds read low 1 | S. cerevisiae deletion strains, locus YNL071W, strain lat1, active compounds read low 0.986 | S. cerevisiae deletion strains, locus YNL128W, strain TEP1, active compounds read low 1.02 | S. cerevisiae deletion strains, locus YNL153C, strain GIM3, active compounds read low 1.01 | S. cerevisiae deletion strains, locus YNL175C, strain NOP13, active compounds read low 0.996 | S. cerevisiae deletion strains, locus YNL183C, strain NPR1, active compounds read low 0.952 | S. cerevisiae deletion strains, locus YNL197C, strain WHI3, active compounds read low 1.01 | S. cerevisiae deletion strains, locus YNL209W, strain ssb2, active compounds read low 0.996 | S. cerevisiae deletion strains, locus YNL224C, strain SQS1, active compounds read low 0.989 | S. cerevisiae deletion strains, locus YNL233W, strain BNI4, active compounds read low 1.01 | S. cerevisiae deletion strains, locus YNL248C, strain rpa49, active compounds read low 0.992 | S. cerevisiae deletion strains, locus YNL250W, strain rad50, active compounds read low 1 | S. cerevisiae deletion strains, locus YNL271C, strain bni1, active compounds read low 0.986 | S. cerevisiae deletion strains, locus YNL298W, strain CLA4, active compounds read low 1 | S. cerevisiae deletion strains, locus YNL307C, strain MCK1, active compounds read low 1.01 | S. cerevisiae deletion strains, locus YNL322C, strain KRE1 (second series), active compounds read low 1.01 | S. cerevisiae deletion strains, locus YNL322C, strain KRE1, active compounds read low 1.01 | S. cerevisiae deletion strains, locus YNR049C, strain mso1, active compounds read low 1.01 | S. cerevisiae deletion strains, locus YNR052C, strain pop2, active compounds read low 1 | S. cerevisiae deletion strains, locus YOL006C, strain TOP1, active compounds read low 1 | S. cerevisiae deletion strains, locus YOL012C, strain htz1 1.12 | S. cerevisiae deletion strains, locus YOL147C, strain pex11, active compounds read low 0.992 | S. cerevisiae deletion strains, locus YOR001W, strain rrp6, active compounds read low 1.02 | S. cerevisiae deletion strains, locus YOR061W, strain CKA2, active compounds read low 1.01 | S. cerevisiae deletion strains, locus YOR069W, strain VPS5, active compounds read low 1.01 | S. cerevisiae deletion strains, locus YOR070C, strain gyp1, active compounds read low 0.992 | S. cerevisiae deletion strains, locus YOR080W, strain dia2, active compounds read low 1.02 | S. cerevisiae deletion strains, locus YOR083W, strain WHI5 (second series), active compounds read low 0.985 | S. cerevisiae deletion strains, locus YOR083W, strain WHI5, active compounds read low 1 | S. cerevisiae deletion strains, locus YOR106W, strain vam3, active compounds read low 1.05 | S. cerevisiae deletion strains, locus YOR136W, strain idh2, active compounds read low 1 | S. cerevisiae deletion strains, locus YOR144C, strain elg1, active compounds read low 0.995 | S. cerevisiae deletion strains, locus YOR184W, strain ser1, active compounds read low 1 | S. cerevisiae deletion strains, locus YOR231W, strain MKK1, active compounds read low 0.984 | S. cerevisiae deletion strains, locus YOR265W, strain rbl2, active compounds read low 1.01 | S. cerevisiae deletion strains, locus YOR270C, strain vph1, active compounds read low 0.985 | S. cerevisiae deletion strains, locus YOR290C, strain snf2, active compounds read low 0.96 | S. cerevisiae deletion strains, locus YOR316C, strain cot1, active compounds read low 1 | S. cerevisiae deletion strains, locus YPL051W, strain arl3, active compounds read low 1.02 | S. cerevisiae deletion strains, locus YPL055C, strain LGE1, active compounds read low 1.02 | S. cerevisiae deletion strains, locus YPL078C, strain atp4, active compounds read low 1.06 | S. cerevisiae deletion strains, locus YPL106C, strain sse1, active compounds read low 0.987 | S. cerevisiae deletion strains, locus YPL240C, strain hsp82, active compounds read low 1.04 | S. cerevisiae deletion strains, locus YPL241C, strain CIN2, active compounds read low 1 and 0.988 | S. cerevisiae deletion strains, locus YPL256C, strain CLN2, active compounds read low 1 | S. cerevisiae deletion strains, locus YPR119W, strain clb2, active compounds read low 1 | S. cerevisiae deletion strains, locus YPR141C, strain kar3, active compounds read low 0.998 | S. cerevisiae deletion strains, locus YPR163C, strain tif3, active compounds read low 0.994 | S. cerevisiae deletion strains, locus YPR167C, strain met16, active compounds read low 1 | S. cerevisiae deletion strains, strain wtn01, active compounds read low 0.999 | S. cerevisiae strains, strain wild type, active compounds read low 1.01
